Screens from PubChem BioAssay.
Nrf2 block = blocks Nrf2 signaling; A549 ARE-Fluc reporter, luciferase luminescence, 18-24 h; Potency, µM (titrated, usually from 46 µM), usual class: inhibitors; 360,000 compounds, 2.1% hits; AID 504444; also: nearly all actives have a fitted effect of over 60% in size
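A549 ARE_Fluc cells, 5000/well, 5% FBS OPTI-MEM; compounds in dose-response, 18-24 h at 37 °C/5% CO2; CellTiter-Fluor viability read (Ex 405/Em 525), then BugLite luciferase luminescence = Nrf2 activity.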
ATXN viability = viability counter-screen for ATXN expression inhibitors; 400,000 compounds, 0.49% hits; S2 cells (HEK-293 line with an ATXN2-luciferase reporter) viability, CellTiter-Fluor protease fluorescence, 24 h; Potency, µM (doses to about 56.7 µM), actives largely listed as cytotoxic; AID 651635; also: nearly all actives have a fitted effect of over 40% in size
ATXN2 expr inh = reduces ATXN2 reporter expression in HEK-293 cells; Potency, µM (titrated, usually from 57 µM), hits mostly inhibitors; HEK-293 ATXN2-luciferase reporter, luminescence, 24 h; 360,000 compounds, 0.72% hits; AID 1745845; also: nearly all actives have a fitted effect of over 55% in size
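ATXN2-luciferase reporter cells (luciferase flanked by upstream and downstream ATXN2 gene portions) were treated 24 h at 37 °C with compounds at up to 57 uM. SteadyGlo luminescence gave expression; GF-AFC fluorescence gave viability.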
TGFb SMAD3 inh = inhibitors of TGF-b signaling | 410,000 compounds, 1.2% hits | AID 588855 | Potency, µM (titrated, usually from 46.1 µM), most hits filed as inhibitors | HepG2 CAGA-GFP TGF-b/SMAD3 reporter, GFP fluorescence, 18 h; TGF-beta stimulated, 500 pg/mL final; also: nearly all actives have a fitted effect of over 65% in size
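Cell-based qHTS in HEPG2 carrying a CAGA-GFP Smad reporter; compounds added before 500 pg/mL final TGF-beta, 18 h incubation at 37 degrees C, GFP fluorescence quantified per cell by imaging cytometry.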
A549 tox = kills or reduces viability of A549 cells in Nrf2 counter-screen. A549 ARE-Fluc cells, CellTiter-Fluor viability, 18-24 h. Potency, µM (titrated, usually from 46 µM), hits mostly inhibitors. 390,000 compounds, 0.16% hits
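Cytotoxicity counterscreen: CellTiter-Fluor fluorescence was measured in A549 ARE_Fluc cells after 18-24 h of compound exposure in a concentration series. The subsequent BugLite luminescent read reports ARE-luciferase activity.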
HepG2 viability = kills HepG2 cells in TGF-b inhibitor counter-screen; 410,000 compounds, 0.76% hits; HepG2 CAGA-GFP viability, ATP luminescence, 18 h; Potency, µM (highest dose often 46.1 µM), hits mostly cytotoxic; AID 588856
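HepG2 CAGA-GFP cells (1000/well, DMEM with 1% FBS) received compound, then TGF-beta at 500 pg/mL final, and were incubated 18 hours at 37 degrees C. Viability was read by CellTiter-Glo luminescence. Media-only wells were set as complete cell-killing and DMSO as no toxicity.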
A number is an active result; . = inactive; ? = inconclusive; / = no result shown; ! = not active in a repeat; [ ] = remark or other dose. Sampled rows, rich in hits. Any-hit rate of the full collection: about 3.8%. Calls follow the shape of the dose curve; as a rule, active = well fitted curve in the direction sought with a large enough effect; inconclusive = small, poorly fitted or top-dose-only effect, or another doubt; inactive = no such curve, though single readings can be large; an effect the other way counts as inactive or inconclusive.

SMILES	Nrf2 block	ATXN viability	ATXN2 expr inh	TGFb SMAD3 inh	A549 tox	HepG2 viability
CCNc1nc2c(c(=O)n(C)c(=O)n2C)n1Cc1ccc(Cl)cc1	9.2µM	.	.	?	.	.
O=C(CCl)Nc1c(C(=O)Nc2ccc3c(c2)OCCO3)oc2ccccc12	?	?	.	?	.	16µM
COc1cc2c(cc1NC(=O)CSc1nc3ccccc3[nH]1)oc1ccccc12	18µM	.	.	?	?	.
CC(/C=N/NC(=O)c1cc(-c2ccncc2)nc2ccccc12)=C\c1ccco1	.	.	.	?	18µM	.
CCN1CCC(CNCc2cn(-c3ccc(OC)cc3)nc2-c2ccccc2Cl)C1 (stereo unspecified)	.	?	.	?	.	.
Cn1cnnc1SCC(=O)Nc1cc(S(=O)(=O)N2CCCCCC2)ccc1Cl	.	.	.	.	.	.
O=C(O)CCSc1nnc(-c2ccc3c(c2)OCO3)o1	8.2µM	.	?	.	.	.
Nc1ccccc1Nc1ccccc1	?	.	.	?	?	20µM
CCCCCCCCN1C(=O)[C@H](CC(=O)N2CCN(C(=O)OCC)CC2)C[C@@]2(C(=O)OC)CCCCC=C12	/	?	.	/	/	/
O=C(Nc1cccc(S(=O)(=O)NC2=NCCC2)c1)c1ccccc1	.	.	.	.	.	.
COC(=O)[C@]12CCCCC=C1N(Cc1ccc(Cl)cc1Cl)C(=O)[C@H](CC(=O)NCCCCc1ccccc1)C2	/	?	.	/	/	/
COc1cc(SC)ccc1C(=O)N1CCN(Cc2ccc3c(c2)OCO3)CC1	15µM	?	/	?	.	.
CN(C)c1ccc2nc3c(=O)[nH]c(=O)nc-3n(CC(O)C(O)C(O)CO)c2c1 (stereo unspecified)	?	12.6µM	/	.	10.3µM	.
Cc1ccc(NC(=O)C2CCN(S(=O)(=O)c3cccs3)CC2)cc1C	26µM	.	.	.	.	.
O=[N+]([O-])c1cc(F)c2cccnc2c1O	?	?	/	?	.	16µM
CCOc1cc(-c2c(C#N)c(N)nc3c2CCc2ccccc2-3)ccc1O	.	?	.	?	.	12.6µM
Cc1c(NS(=O)(=O)c2ccc3c(c2)OCCO3)cccc1-c1nc2cccnc2s1	21µM	.	.	?	.	.
Cc1onc(-c2ccc3c(c2)OCO3)c1-c1ccc2[nH]ccc2c1	14.6µM	?	.	12.6µM	.	.
CCCCCNC(=O)c1cccc(S(=O)(=O)N2CC3(C)CC2CC(C)(C)C3)c1 (stereo unspecified)	26µM	?	.	?	.	.
O=C1c2cccc3cccc(c23)C(=O)N1OS(=O)(=O)c1ccc(Cl)cc1	.	.	.	.	.	.
Cc1cc2ccccn2c1C(=O)c1ccc([N+](=O)[O-])o1	?	?	?	11µM	?	11µM
CCN(c1ccccc1)S(=O)(=O)c1ccc(F)cc1C	.	.	.	.	.	.
CC(=O)N(Cc1c(C)nn(-c2ccccc2)c1Cl)c1ccc(Cl)cc1	.	.	.	.	.	.
COc1ccc(CCNC(=O)CCS(=O)(=O)c2cc(Br)cc3c2N(C(C)=O)CC3)cc1OC	.[9.27 µM]	.	.	.	.	.
Cc1ccc(S(=O)(=O)NC(=O)COc2cc(C)ccc2C(C)C)cc1	.	.	.	.	.	.
SMILES	Nrf2 block	ATXN viability	ATXN2 expr inh	TGFb SMAD3 inh	A549 tox	HepG2 viability
OC(COc1ccc(OCC(O)CN2CCCCCC2)cc1)CN1CCCCCC1 (stereo unspecified)	/	?	.	.	2.6µM	.
CC1CCN(S(=O)(=O)c2ccc(Cl)cc2)CC1	?	.	.	.	.	.
Cc1ccc(-n2ncc3c2CCCC3NC(=O)c2ccoc2)cc1C (stereo unspecified)	?	?	.	.	.	.
CN(C)CCNC(=O)CN1C(=O)COc2ccc(S(=O)(=O)N3CCCC3)cc21	.	.	.	.	.	.
COc1cc(/C=C/c2ccc3cccc(OC)c3n2)c(O)c([N+](=O)[O-])c1	.	?	.	?	.	.
c1c2c(cc3sc(N4CCCCC4)nc13)OCO2	?	?	.	?	.	10µM
COc1ccc(CN2CCN(C(=O)C3CCN(S(=O)(=O)c4cccs4)CC3)CC2)c(OC)c1OC	14.6µM	.	.	.	.	.
CC(=O)c1c(C)[nH]c(C(=O)COc2cc(C)ccc2C(C)C)c1C	7.31µM	?	.	.	.	.
N=c1c(S(=O)(=O)c2ccc(Br)cc2)cc2c(=O)n3ccccc3nc2n1Cc1ccco1	?	/	/	7.9µM	?	.
CN1C(=O)/C(=C/c2ccccc2Cl)Sc2ccc(C(=O)N3CCCC3)cc21	.	.	/	?	.	.
Clc1cccc(Cc2c(-c3ccco3)nc3ccc(Br)cn23)c1	/	/	?	13µM	/	.
O=C(Cn1[nH]c(=O)c2ccccc2c1=O)N1CCN(S(=O)(=O)c2ccc(Cl)cc2)CC1	.	.	.	.	.	.
CCc1nc2c(OCc3ccc(Cl)cc3Cl)cccn2c1N(C)C(=O)CC(C)C	/	.	?	?	/	11µM
CC1=C(C(=O)N2CCOCC2)CC(CC(=O)NC(c2ccccc2)c2ccccc2)C(=O)N1CCC1=CCCCC1 (stereo unspecified)	/	.	.	.	/	.
CCOC(=O)c1c2ccccc2[n+]([O-])n1[C@@H](C)C(N)=O	.	.	.	.	.	.
CCn1cc([N+](=O)[O-])c(C(=O)N2N=C(c3ccc(O)c(OC)c3)CC2c2ccccc2O)n1 (stereo unspecified)	.	.	.	?	.	.
CC(CCc1ccccc1)N1CCN(C)CC1 (stereo unspecified)	.	.	.	.	.	.
CC(=O)Nc1ccc(NC2CCCCC2NS(=O)(=O)c2ccccc2)cc1 (stereo unspecified)	.	.	.	.	.	.
Cc1ccc(S(=O)(=O)N(CC(=O)NCCc2ccc(Cl)cc2)c2ccccc2C)cc1	26µM	?	?	?	?	.
COc1ccc(C2CC(c3ccccc3)Oc3c(C)ccc(C)c32)cc1 (stereo unspecified)	?	/	/	.	?	.
CCc1nnc(NC(=O)CCC(=O)N2CCN(Cc3ccc(Cl)cc3)CC2)s1	23µM	.	.	.	.	.
O=C(Nc1nc2cccc(-c3ccc(CN4CCS(=O)(=O)CC4)cc3)n2n1)C1CC1	/	/	.	/	/	/
COc1ccc(C(=O)NCCc2c[nH]c3ccccc23)cc1S(=O)(=O)N1CCCCC1C (stereo unspecified)	.	.	.	.	.	.
CC(C)(C)OC(=O)NCCCCCNC(=O)c1nc[nH]c1C(=O)NCc1ccc(CNC(=O)OC(C)(C)C)cc1	13µM	16µM	20µM	?	?	.
O=C(Nc1ccc(C(F)(F)F)cc1)c1cc(S(=O)(=O)NC2CCCCC2)ccc1F	/	?	?	12.6µM	.	.
